The record followed here is PubChem BioAssay AID485360 (National Center for Advancing Translational Sciences (NCATS), 2010).

Several values for one entry are separate records, joined by “and”; a condition that tells them apart may be missing. Identical values can stand only once. Out of some 230,000 compounds screened, about 1,500 (0.65%) were called active. About 3% were inconclusive and are not listed. Calls follow the shape of the dose curve; as a rule, active = well fitted inhibition curve with a large enough effect; inconclusive = small, poorly fitted or top-dose-only effect; inactive = no such curve, though single readings can be large or run the other way. What follows is part of a selection rich in actives, with near analogues and random picks from the rest. Where a structure was tested more than once in an assay, its records may differ in their call.
% is scaled to controls: 0 for no effect and ±100 for the full control effect; potency is read from the fitted curve at half-maximal effect.

The target in the assay is Lethal(3)malignant brain tumor-like protein 1 (Homo sapiens) (UniProt Q9Y468). Briefly: qHTS Assay for the Inhibitors of L3MBTL1. Also: nearly all actives have a fitted effect of over 60% in size. Particulars: AlphaScreen L3MBTL1–H3K9me1 peptide binding; series mostly up to 57.1 µM; activity, negative = inhibition: at the top concentration. The source says: The histone code is comprised of many post-translational modifications that occur mainly in histone tail peptides. The identity and location of these marks are read by a variety of histone binding proteins that are emerging as important regulators of cellular differentiation and development and are increasingly being implicated in numerous disease states. Small molecule probes that disrupt the interaction between histone binding proteins and chromatin would enable a systematic chemical biology study of proteins that read the histone code and could potentially reveal new targets for drug discovery. However, no such small molecules are known. This dearth of quality molecular probes can largely be attributed to the novelty of the target class and the lack of screening assays. This proposal details the development of the first high-throughput screening assay for the discovery of inhibitors of methyl-lysine binding proteins and how it can be be used to initiate a full-scale discovery effort for antagonists of histone binding proteins. Specifically, this work focuses on an AlphaScreen(tm)-based HTS assay for Malignant Brain Tumor (MBT) domain-containing proteins, which bind to the lower methylation states of lysine residues present in histone tail peptides.
Sequence of Lethal(3)malignant brain tumor-like protein 1 (Homo sapiens) (Q9Y468 whole entry, looked up): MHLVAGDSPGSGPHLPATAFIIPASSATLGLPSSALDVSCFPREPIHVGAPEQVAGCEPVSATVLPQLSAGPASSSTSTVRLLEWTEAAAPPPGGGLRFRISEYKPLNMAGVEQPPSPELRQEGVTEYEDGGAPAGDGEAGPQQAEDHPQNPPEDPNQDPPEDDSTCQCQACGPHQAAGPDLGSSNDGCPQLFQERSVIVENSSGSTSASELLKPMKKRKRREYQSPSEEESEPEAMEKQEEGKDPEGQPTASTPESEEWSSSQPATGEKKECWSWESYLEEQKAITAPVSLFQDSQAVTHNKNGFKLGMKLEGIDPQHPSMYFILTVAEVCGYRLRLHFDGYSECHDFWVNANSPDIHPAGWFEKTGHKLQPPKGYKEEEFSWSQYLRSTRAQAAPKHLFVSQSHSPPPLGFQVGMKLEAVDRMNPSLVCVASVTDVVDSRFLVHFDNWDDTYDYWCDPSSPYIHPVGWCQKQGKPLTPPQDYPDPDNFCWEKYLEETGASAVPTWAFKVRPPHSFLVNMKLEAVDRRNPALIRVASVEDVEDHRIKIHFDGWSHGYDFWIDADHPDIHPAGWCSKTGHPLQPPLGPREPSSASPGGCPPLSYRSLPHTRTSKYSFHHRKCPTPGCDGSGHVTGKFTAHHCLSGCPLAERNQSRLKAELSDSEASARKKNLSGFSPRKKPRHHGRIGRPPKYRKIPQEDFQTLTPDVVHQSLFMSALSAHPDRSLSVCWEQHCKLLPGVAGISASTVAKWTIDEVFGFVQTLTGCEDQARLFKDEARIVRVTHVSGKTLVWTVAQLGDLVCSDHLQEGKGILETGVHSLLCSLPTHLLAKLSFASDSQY
To each well, 2 uL of L3MBTL1 protein (final 50 nM) and 1 uL biotinylated histone peptide monomethylated at Lys9 [b-AHA-H3(1-15)K9me1] (final 75 nM) was added using a nanoliter dispenser. Formation of a protein-peptide complex proceeded at room temperature for 30 min. A Kalypsys pin-tool was employed to transfer 23 nL of library compound solution in DMSO to each well. Cefsulodin, found in a pilot screen of the LOPAC library to be a weak inhibitor of L3MBTL1 binding, was used as an intraplate control with a 16-point titration in duplicate. Following a 30 min incubation of the protein-peptide complex with compounds at room temperature, a mixture of 40 ug/mL each streptavidin-coated donor and nickel chelate acceptor AlphaScreen beads (final 10 ug/mL) was added in a 1 uL dispense for a final volume of 4 uL. Plates were incubated, protected from the light for 30 min at room temperature. Microplates were then be read on an EnVision multilabel plate reader using the 1,536 plate HTS AlphaScreen aperture (excitation time 80 ms, measurement time 240 ms).
On the technique in general: In qHTS, concentration-response curves come from the screen itself.
As to `c1ccc(CSc2nnc(-c3ccco3)c(-c3ccco3)n2)cc1`, the Potency was 7.94 µM (active).

With `CCOc1ccc(S(=O)(=O)Nc2cccc(C(=O)NCC3(N4CCCCC4)CCCCC3)c2)cc1`, the “activity, negative = inhibition” value is -7.83% (inactive).

On to `Cc1cc([N+](=O)[O-])ccc1NC1CCCC1`, for which the “activity, negative = inhibition” value is -12.3% (inactive).

As for `COc1ccc(C(=O)COC(=O)C(O)c2ccccc2)c(OC)c1` (configuration not stated), the “activity, negative = inhibition” value is -0.868% (inactive).

As to `COc1ccccc1Nc1nc(N)nc(CN(C)C2CCCCC2)n1`, the Potency was 15.8 µM (active).

`O=c1cc(N2CCN(Cc3ccccc3)CC2)c(-c2ccccc2)n[nH]1`: the “activity, negative = inhibition” value was -2.53% (inactive).

`Cc1nc2sc(C(c3ccco3)N3CCOCC3)c(O)n2n1` (configuration not stated): the “activity, negative = inhibition” value was -0.458% (inactive).

Take `COc1ccc(NS(=O)(=O)c2ccc(C)c(C(=O)N(C)Cc3ccc(OC)cc3OC)c2)cc1`: the “activity, negative = inhibition” value is -0.449% (inactive).

As for `Cc1ccc(/C([O-])=C(/C(=S)NCc2ccco2)[n+]2ccccc2)cc1[N+](=O)[O-]`, the Potency was 10 µM (active).

Turning to `O=C(c1ccc(F)cc1)N1CCC(C(=O)N2CCN(S(=O)(=O)c3ccccc3Br)CC2)CC1`, the “activity, negative = inhibition” value was 9.56% (inactive).

In the case of `CC(Sc1ccccc1F)C(=O)Nc1cccc(S(=O)(=O)N2CCOCC2)c1` (configuration not stated), the “activity, negative = inhibition” value was 4.02% (inactive).

For the compound `Cc1occc1-c1nnc(SCC(=O)NC2(C#N)CCCC2)n1C`, the “activity, negative = inhibition” value was -3.03% (inactive).

For `Cc1cc(C)cc(NS(=O)(=O)Cc2ccccc2)c1`, the “activity, negative = inhibition” value is 0.725% (inactive).

Regarding `CCN(CC(=O)NCc1ccc(F)cc1)S(=O)(=O)c1ccc(Cl)s1`, the “activity, negative = inhibition” value is 11.7% (inactive).

In the case of `O=C(CSc1nnc(COc2ccc(Cl)cc2)n1Cc1ccco1)N1CCNC1=O`, the “activity, negative = inhibition” value is -3.91% (inactive).

Turning to `Cc1c(NS(=O)(=O)c2ccc(NC3CCCC3)c([N+](=O)[O-])c2)c(=O)n(-c2ccccc2)n1C`, the “activity, negative = inhibition” value was -7.18% (inactive).

Take `CC1CCCCC1NCC(=O)Nc1ccccc1C(=O)Nc1ccccc1` (configuration not stated): the “activity, negative = inhibition” value was 11.2% (inactive).

As to `Cc1ccccc1Nc1nc(N)nc(CSc2ccccc2)n1`, the “activity, negative = inhibition” value was -6.78% (inactive).

As to `Cc1cccc(N=C2NC(=O)/C(=C/c3cn(C)c4ccccc34)S2)c1`, the “activity, negative = inhibition” value is -12.5% (inactive).

For the compound `O=C1CCCC(O)=C1N=Nc1ccc(S(=O)(=O)N2CCOCC2)cc1`, the “activity, negative = inhibition” value is -5.64% (inactive).

For the compound `O=C(OCC(=O)N1CCCCCC1)c1cnc(Cl)c(Cl)c1`, the “activity, negative = inhibition” value is 0.852% (inactive).

Regarding `Cc1cccc(-n2ncc3c(=O)[nH]c(SCC(=O)Nc4cc(C)on4)nc32)c1`, the “activity, negative = inhibition” value was -3.55% (inactive).

Take `O=C(COC(=O)C1CCCO1)Nc1nc(-c2ccc(F)cc2)cs1` (configuration not stated): the “activity, negative = inhibition” value was 5.76% (inactive).

In the case of `COc1ccc(-c2nnc(SCC(=O)c3cccs3)o2)c(OC)c1`, the “activity, negative = inhibition” value was -4.94% (inactive).

For the compound `O=C(NCCC1CCCCN1S(=O)(=O)c1ccccc1)C(=O)NCC1CCCO1` (configuration not stated), the “activity, negative = inhibition” value is 2.06% (inactive).

`COC(OC)c1ccnc(SCc2ccccc2Cl)n1`: the “activity, negative = inhibition” value is 30.5% (inactive).

Take `CC(C)[C@H](NC(=O)N1c2ccccc2NC(=O)[C@@H]1C(C)C)C(=O)N[C@H](C(=O)O)c1ccccc1`: the “activity, negative = inhibition” value is -10% (inactive).

Consider `Cc1ccccc1NC(=O)CN1C(=O)N/C(=C\c2cccn2-c2cccc(C(=O)O)c2)C1=O`, for which the Potency is 3.55 µM (active).

With `Clc1cccc(CN2COc3c(cc(Cl)c4cccnc34)C2)c1`, the “activity, negative = inhibition” value was -15.3% (inactive).

With `COC(=O)c1ccc2ccccc2c1OC1OC(CO)C(O)C(O)C1NC(C)=O` (configuration not stated), the “activity, negative = inhibition” value was 4.66% (inactive).

As for `O=c1[nH]c(SCc2ccccc2)nnc1-c1ccccc1`, the “activity, negative = inhibition” value was 47.2% (inactive).

As to `CC(C#N)(NC(=O)CN1CCN(S(=O)(=O)c2cc(C(F)(F)F)ccc2Cl)CC1)C1CC1` (configuration not stated), the “activity, negative = inhibition” value was 12.2% (inactive).

In the case of `O=C(N/N=C/c1ccco1)c1ccc(C(=O)N/N=C/c2ccco2)o1`, the “activity, negative = inhibition” value was -10.8% (inactive).

Consider `CCOC(=O)c1sc2nc(CSc3ccccc3)[nH]c(=O)c2c1C`, for which the “activity, negative = inhibition” value was 6.68% (inactive).

With `CN(C)c1ccc(-n2cccc2/C=C2/SC(=Nc3ccc(F)cc3)NC2=O)cc1`, the “activity, negative = inhibition” value was -2.95% (inactive).

For the compound `COc1ccc(/C=N/Nc2nc3ccccc3c(=O)[nH]2)cc1`, the “activity, negative = inhibition” value was 4.78% (inactive).

As for `CC(C)Oc1ccc(S(=O)(=O)N2CCOCC2)cc1NC(=O)C1CCCC1`, the “activity, negative = inhibition” value was -1.04% (inactive).

For `CN(CC(=O)O)C(=O)c1ccccc1`, the “activity, negative = inhibition” value was 1.31% (inactive).

Turning to `Cc1cc(C(=O)N/N=C/c2cc([N+](=O)[O-])cc(C)c2O)n[nH]1`, the Potency is 22.4 µM (active).

For `Cc1ccc(/C=C/C(=O)Nc2ccc([N+](=O)[O-])c(NC(=O)/C=C/c3ccc(C)o3)c2)o1`, the Potency is 22.4 µM (active).

Take `O=C(Nc1ccc(NC(=O)c2cccs2)cn1)c1ccco1`: the “activity, negative = inhibition” value was -4.02% (inactive).

In the case of `COc1ccc(Cl)cc1NC(=O)CN(C)C(=O)c1cc2ccccc2cc1OC`, the “activity, negative = inhibition” value is -1.92% (inactive).

As to `O=C1c2ccccc2C(=O)c2c1cccc2N1CCN(Cc2ccccc2)CC1`, the Potency is 14.1 µM (active).

In the case of `O=C(NCC#CCSc1nnc(-c2cccc3ccccc23)o1)c1cccs1`, the Potency entry is “inactive and 10 µM (active)”.

`Cc1nc2ccccc2nc1N/N=C/c1ccc(O)cc1O`: the Potency was 14.1 µM (active).

Consider `CC(C)(C)OC(=O)NCCCCCNC(=O)c1nc[nH]c1C(=O)NCc1ccccc1`, for which the “activity, negative = inhibition” value was -12.7% (inactive).

Turning to `CC1CCCN(C(=O)c2cc(-c3ccco3)nc3ccccc23)C1` (configuration not stated), the “activity, negative = inhibition” value is -0.376% (inactive).

Consider `NC(=O)c1ccc(Nc2ccc3nonc3c2[N+](=O)[O-])cc1`, for which the “activity, negative = inhibition” value was 2.69% (inactive).

With `Oc1ccc(N=Cc2sc3ccccc3c2Cl)cc1`, the Potency is 31.6 µM (active).

Consider `CCN(CC)S(=O)(=O)c1ccc(N2CCOCC2)c(NC(=O)C(C)Oc2ccc(F)cc2)c1` (configuration not stated), for which the “activity, negative = inhibition” value was -4.04% (inactive).

As to `CCOc1ccc(-n2c(O)c(/C=N/Nc3nnc(C)c(=O)[nH]3)c3ccccc3c2=O)cc1`, the “activity, negative = inhibition” value is -28% (inactive).

Consider `c1ccc(NCc2cccc3ccccc23)nc1`, for which the “activity, negative = inhibition” value is 25.5% (inactive).
